In the library only some 12% were active in any assay of this set; here they are far more common.
G9a block – G9a (human) methyltransferase inhibition; Q96KQ7; G9a H3K9 monomethylation, AlphaScreen, 2 h; Potency, µM (series often up to 102 µM), for the others: at the top dose activity, negative = inhibition, usual class: inhibitors; 8.8% of 350,000 active; note: % is set by controls: 0 for no effect and ±100 for the full control effect; nearly all actives have a fitted effect of over 75% in size
Target sequence (Q96KQ7 913-1193 limits assumed): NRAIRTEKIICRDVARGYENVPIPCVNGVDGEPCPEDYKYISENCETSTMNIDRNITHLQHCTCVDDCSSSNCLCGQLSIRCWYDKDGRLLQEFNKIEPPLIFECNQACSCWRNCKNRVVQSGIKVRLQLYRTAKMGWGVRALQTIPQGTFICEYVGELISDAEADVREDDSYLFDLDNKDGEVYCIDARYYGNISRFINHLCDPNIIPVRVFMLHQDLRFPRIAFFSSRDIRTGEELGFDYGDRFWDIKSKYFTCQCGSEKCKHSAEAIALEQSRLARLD
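Signal arises when biotinylated H3K9 peptide, once monomethylated, bridges streptavidin donor and antibody-captured acceptor beads. Enzyme at 20 nM was preincubated 15 min with test compounds; peptide 500 nM and SAM 20 uM then reacted for 2 h.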
Sfp inh – blocks B. subtilis Sfp PPTase activity | Q9F4F7 | Biochemical Sfp PPTase activity, qHTS | Potency, µM, for inactives: largest response in the series, negative = inhibition, hits mostly inhibitors | 3.5% of 310,000 active;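 note: the enzyme is Sfp with the accession as filed and its product quenches rhodamine fluorescence; 0% = enzyme reaction without inhibitor and -100% = no enzyme wells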
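Buffer: 50 mM Hepes-Na pH 7.6, 10 mM MgCl2, 0.01% Nonidet P-40, 0.01% BSA. Enzyme 15 nM, pre-exposed to compound 15 min; substrates then added and fluorescence change tracked over 30 min.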
HP1b chromo inh – HP1-beta chromodomain-methylated histone interaction inhibition | AID 540317 | P83916 | AlphaScreen HP1-beta / biotin-H3K9me3 peptide binding | Potency, µM (titrated, usually from 114 µM), for inactives: top-dose activity change, negative = inhibition, hits mostly inhibitors | 0.56% of 390,000 active; note: nearly all actives have a fitted effect of over 70% in size
Target sequence (P83916 whole entry, looked up): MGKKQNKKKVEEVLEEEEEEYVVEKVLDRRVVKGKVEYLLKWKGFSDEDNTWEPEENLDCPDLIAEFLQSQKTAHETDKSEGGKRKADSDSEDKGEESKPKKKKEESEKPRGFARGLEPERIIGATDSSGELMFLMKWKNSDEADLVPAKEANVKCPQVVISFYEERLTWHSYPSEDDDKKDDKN
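Compound inhibition of the preformed complex between 50 nM HP1-beta and 50 nM biotinylated H3K9me3 peptide was read by AlphaScreen. Buffer was PBS pH 7.4 with 0.01% Tween-20. Incubations ran 30 min at room temperature, with 10 ug/mL donor/acceptor beads.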
BAZ2B block – BAZ2B (human) inhibition | Q9UIF8 | AlphaScreen BAZ2B-H3K14Ac peptide displacement | Potency, µM (doses to about 114 µM), for inactives: at the top dose activity change, negative = inhibition, actives largely listed as inhibitors | 4.4% of 360,000 active | AID 504333; note: % is set by controls: 0 for no effect and ±100 for the full control effect; nearly all actives have a fitted effect of over 60% in size
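BAZ2B 50 nM plus b-H3(5-23)K14Ac 50 nM, PBS pH 7.4/0.01% Tween-20, 30 min RT; compound added (max 110 uM), 30 min RT; streptavidin donor/Ni-chelate acceptor beads 10 ug/mL final, 20 min dark; AlphaScreen read.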
JMJD2A Tudor inh – JMJD2A Tudor domain (human) inhibition; Potency, µM (titrated, usually from 114 µM), for the others: at the highest dose activity change, negative = inhibition, hits mostly inhibitors; 4.4% of 390,000 active; AlphaScreen JMJD2A-Tudor / H3K4me3 peptide binding; O75164; note: % is set by controls: 0 for no effect and ±100 for the full control effect; nearly all actives have a fitted effect of over 50% in size
L3MBTL1 inh – inhibitors of human L3MBTL1; Q9Y468; AlphaScreen L3MBTL1–H3K9me1 peptide binding; Potency, µM (highest dose often 57.1 µM), for inactives: top-dose activity, negative = inhibition, hits mostly inhibitors; 0.66% of 230,000 active; AID 485360; note: % is set by controls: 0 for no effect and ±100 for the full control effect; nearly all actives have a fitted effect of over 60% in size
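AlphaScreen proximity signal between nickel-chelate acceptor and streptavidin donor beads (final 10 ug/mL) reports binding of 50 nM L3MBTL1 to 75 nM biotin-H3 K9me1 peptide; complex incubated with compounds 30 min at room temperature; cefsulodin titration as control.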
An asterisk follows results filed as active; ! = a repeat was not active; [ ] = dose if it differs, or a comment. Calls come from the whole dose curve; as a rule, active = well fitted curve in the direction sought with a large enough effect; inconclusive = small, poorly fitted or top-dose-only effect, or another doubt; inactive = no such curve, though single readings can be large; an effect the other way counts as inactive or inconclusive. Potency is the fitted concentration of half-maximal effect.

Screening CCCCc1cc(=O)oc2cc(OCc3nn[nH]n3)ccc12 returned G9a block 56µM*, Sfp inh -8%, HP1b chromo inh 18%, BAZ2B block -1%, JMJD2A Tudor inh -1% and L3MBTL1 inh 3%.
Cc1ccc(NC(=O)CN(C)S(=O)(=O)c2ccc3[nH]c4c(c3c2)CCCC4)c(Cl)c1 was read as G9a block 11µM*, HP1b chromo inh 6%, BAZ2B block -30% and JMJD2A Tudor inh inconclusive.
For COc1cc(N=c2ssnc2Cl)cc(OC)c1OC the results were G9a block inconclusive, Sfp inh 14µM*, HP1b chromo inh 28%, BAZ2B block 28µM*, JMJD2A Tudor inh inconclusive and L3MBTL1 inh 6%.
Screening CCCc1n(CC)c2ccccc2[n+]1CC(O)COC1CCCCC1 (stereo unspecified) returned G9a block inconclusive, Sfp inh 0%, HP1b chromo inh 7%, BAZ2B block -34% and JMJD2A Tudor inh inconclusive.
For Cc1ccccc1C(=O)NCc1ccc2c(c1)CCN2C(=O)c1ccccc1 the results were G9a block 21%[59 µM], HP1b chromo inh 9%, BAZ2B block -3% and JMJD2A Tudor inh -17%.
For COc1cccc2c1C(=O)c1c(O)c3c(c(O)c1C2=O)C[C@@](O)(C(=O)CO)C[C@@H]3O[C@H]1C[C@H](N)[C@H](O)[C@H](C)O1 the results were G9a block 22µM*, Sfp inh inconclusive, HP1b chromo inh 16%, BAZ2B block 35µM*, JMJD2A Tudor inh -13% and L3MBTL1 inh -14%.
COc1cccc(CCC(=O)Nc2cc3c(cc2C(=O)O)OCCCO3)c1OC was read as G9a block 7.9µM*, HP1b chromo inh 21%, BAZ2B block -20%, JMJD2A Tudor inh -14% and L3MBTL1 inh 10%.
For CCOc1ccccc1N1CCN(c2nc3ccccc3nc2C(C#N)C(=O)OC)CC1 (stereo unspecified) the results were Sfp inh -1%, HP1b chromo inh 7%, BAZ2B block -38%, JMJD2A Tudor inh -14% and L3MBTL1 inh -3%.
`C/C(=N\Nc1cccc2cccnc12)c1ccccn1` gave G9a block 14µM*, Sfp inh -9%, HP1b chromo inh inconclusive, BAZ2B block inconclusive, JMJD2A Tudor inh inconclusive and L3MBTL1 inh 13%.
For Cc1cc(C)n2nc(SCC(=O)c3cc(C)n(-c4cc(C)on4)c3C)nc2n1 the results were G9a block 50µM*, Sfp inh inconclusive, HP1b chromo inh 4%, BAZ2B block inconclusive, JMJD2A Tudor inh -15% and L3MBTL1 inh -6%.
`COc1ccc(N2CCC(CNC(=S)Nc3ccc(C)cc3C)C2)cc1` (stereo unspecified) gave G9a block inconclusive, Sfp inh 50µM*, HP1b chromo inh inconclusive, BAZ2B block 16µM* and JMJD2A Tudor inh 28µM*.
`COc1cccc(N/C=C/C(=O)c2ccc(C)cc2)c1` gave G9a block 70%, Sfp inh -4%, HP1b chromo inh 71%, BAZ2B block 36%, JMJD2A Tudor inh 34% and L3MBTL1 inh 4%.
`C[C@H]1CCC/C=C/[C@@H]2C[C@H](O)C[C@H]2[C@H](O)[C@H](S(=O)c2ccc(O)cc2)CC(=O)O1` (stereo partly specified) gave HP1b chromo inh inconclusive and JMJD2A Tudor inh 40µM*.
O=C(OCc1c(F)cccc1Cl)c1cccnc1Cl was read as G9a block 56%, Sfp inh 10%, HP1b chromo inh 42%, BAZ2B block 36% and JMJD2A Tudor inh 34%.
Screening COc1cccc(-c2nc(Cn3c(=O)cc(C)c4c(C)nn(-c5ccccc5)c43)c(C)o2)c1OC returned G9a block 3%[59 µM], HP1b chromo inh -11%, BAZ2B block -13% and JMJD2A Tudor inh -19%.
Nc1ccc(C=C2C=Cc3ccccc32)cc1 was read as HP1b chromo inh inconclusive and JMJD2A Tudor inh 35µM*.
Screening CCOC(=O)c1cnc2ccc(OC)cc2c1Nc1ccc(OCc2ccccc2Cl)cc1 returned G9a block -3%[59 µM], HP1b chromo inh 45%, BAZ2B block -12% and JMJD2A Tudor inh -21%.
COc1ccc(NC(=O)CSc2nnc(NC(=O)c3ccccc3C(=O)O)s2)cc1 was read as G9a block inconclusive, Sfp inh 28%, HP1b chromo inh -6%, BAZ2B block -3%, JMJD2A Tudor inh 50µM* and L3MBTL1 inh 0%.
`Cc1ccc(S(=O)(=O)N2CCOCC2)cc1NC(=O)CSCc1c(C)noc1C` gave G9a block -5%[12.7 µM], HP1b chromo inh 35%, BAZ2B block -4%, JMJD2A Tudor inh -10% and L3MBTL1 inh -4%.
Screening COc1ccc(-n2c(C)cc(/C=C3\SC(=O)NC3=O)c2C)cc1 returned G9a block 22µM*, Sfp inh inconclusive, HP1b chromo inh 21%, BAZ2B block -23% and JMJD2A Tudor inh inconclusive.
COC(=O)c1cc2c(-c3ccccc3)c(C)c3ccccn3c-2c1C(=O)OC was read as G9a block 14µM*, Sfp inh -13%, HP1b chromo inh inconclusive, BAZ2B block 14µM* and JMJD2A Tudor inh 45µM*.
Screening c1ccc(-c2ccccc2OCCOCCN2CCCCC2)cc1 returned G9a block inconclusive, Sfp inh inconclusive, HP1b chromo inh inconclusive, BAZ2B block -15%, JMJD2A Tudor inh 3.2µM* and L3MBTL1 inh -1%.
For Cc1cc(=O)oc2cc(OC(=O)c3nn(C(C)C)c(=O)c4ccccc34)ccc12 the results were G9a block inconclusive, Sfp inh 6%, HP1b chromo inh 28%, BAZ2B block 11%, JMJD2A Tudor inh -6% and L3MBTL1 inh -3%.
Cc1ccc(NC(=O)CN(C)S(=O)(=O)c2cccc3nsnc23)c(C)c1 was read as G9a block inconclusive, HP1b chromo inh 18% and JMJD2A Tudor inh -18%.
For O=C(NCCS(=O)(=O)NCc1ccccn1)c1ccccc1 the results were G9a block 61%, HP1b chromo inh -2%, BAZ2B block 4%, JMJD2A Tudor inh 2.8µM* and L3MBTL1 inh -8%.
Screening O=C(c1ccccc1)n1c(=O)c(F)cn(COCCBr)c1=O returned Sfp inh -9%, HP1b chromo inh 35%, BAZ2B block 3%, JMJD2A Tudor inh -4% and L3MBTL1 inh 9%.
Screening O=C(NCCS(=O)(=O)NC1CCCC1)c1ccccc1 returned G9a block -40%, HP1b chromo inh 17%, BAZ2B block 11%, JMJD2A Tudor inh -11% and L3MBTL1 inh 3%.
For COc1ccc(CN2CCN(c3ncccn3)CC2)c(OC)c1 the results were G9a block inconclusive, Sfp inh -10%, HP1b chromo inh inconclusive, BAZ2B block -5%, JMJD2A Tudor inh inconclusive and L3MBTL1 inh -11%.

Bioassay records: PubChem BioAssay, National Center for Advancing Translational Sciences (NCATS)
